Experimental data taken from PubChem BioAssay (NCI).
Compounds without any hit were thinned out: in the full panel of roughly 83,000, 20% have a hit.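 A percent growth of 40 corresponds to 60% growth inhibition; 0 means no net growth; -100 means all cells died. Active threshold: below 10.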 Activity calls are given as the source filed them.

Key:
Assay in all cases: NCI-60 one-dose screen, 48 h (100 = growth as untreated, 0 = no growth, -100 = all killed)
HT29 colon = conditions: 10 µM unless noted
SNB-75 CNS = conditions: 10 µM unless noted
SNB-19 CNS = conditions: 10 µM unless noted
U251 CNS = conditions: 10 µM unless noted
PC-3 prostate = conditions: 10 µM unless noted
SK-MEL-5 melanoma = conditions: 10 µM unless noted
UACC-62 melanoma = conditions: 10 µM unless noted
LOX IMVI melanoma = conditions: 10 µM unless noted
SK-MEL-28 melanoma = conditions: 10 µM
SK-MEL-2 melanoma = conditions: 10 µM unless noted
SN12C renal = conditions: 10 µM unless noted
UO-31 renal = conditions: 10 µM unless noted
TK-10 renal = conditions: 10 µM unless noted
ACHN renal = conditions: 10 µM unless noted
CAKI-1 renal = conditions: 10 µM unless noted
A498 renal = conditions: 10 µM unless noted
CCRF-CEM leukemia = conditions: 10 µM unless noted
MOLT-4 leukemia = conditions: 10 µM unless noted
SR leukemia = conditions: 10 µM unless noted

Measured: growth

Cc1ccc(Nc2nc(N)c3ccccc3n2)cc1Cl
active: SR leukemia 1.13%
inactive: HT29 colon 27.4% | SNB-75 CNS 95.2% | SNB-19 CNS 84.4% | U251 CNS 61.8% | PC-3 prostate 60.4% | SK-MEL-5 melanoma 60.2% | UACC-62 melanoma 53.9% | LOX IMVI melanoma 40.4% | SK-MEL-28 melanoma 102% | SK-MEL-2 melanoma 50.9% | SN12C renal 65.4% | UO-31 renal 57.2% | TK-10 renal 81.5% | ACHN renal 64.4% | CAKI-1 renal 39.7% | A498 renal 72.3% | CCRF-CEM leukemia 48.3% | MOLT-4 leukemia 48.9%

COc1ccc(/C=C2\NC(=O)NC2=O)cc1O
inactive: HT29 colon 107% | SNB-75 CNS 105% | SNB-19 CNS 102% | U251 CNS 99.2% | PC-3 prostate 101% | SK-MEL-5 melanoma 102% | UACC-62 melanoma 103% | LOX IMVI melanoma 95.3% | SK-MEL-28 melanoma 104% | SK-MEL-2 melanoma 115% | SN12C renal 99.7% | UO-31 renal 106% | TK-10 renal 109% | ACHN renal 105% | CAKI-1 renal 85.6% | A498 renal 91.2% | CCRF-CEM leukemia 97.6% | MOLT-4 leukemia 99.5% | SR leukemia 102%

COc1ccc(-c2nsc3c2NC(=O)CC3c2ccsc2)cc1 (stereo not drawn)
inactive: SNB-75 CNS 10.4% | SNB-19 CNS 50% | U251 CNS 20.4% | PC-3 prostate 24.3% | SK-MEL-5 melanoma 22% | UACC-62 melanoma 24.9% | LOX IMVI melanoma 33.4% | SK-MEL-28 melanoma 42.7% | SK-MEL-2 melanoma 45.5% | SN12C renal 41.9% | UO-31 renal 45% | TK-10 renal 53.2% | ACHN renal 41.9% | CAKI-1 renal 27.6% | MOLT-4 leukemia 17.5% | SR leukemia 19.2%
active: HT29 colon 0.633% | A498 renal 0.156% | CCRF-CEM leukemia -7.06%

Brc1ccc(Nc2nc3ccccc3nc2Nc2ccc(Br)cc2)cc1
active: HT29 colon -46.1% | SNB-75 CNS -7.54% | U251 CNS -58.5% | PC-3 prostate -0.436% | SK-MEL-5 melanoma -85.6% | UACC-62 melanoma -16.2% | LOX IMVI melanoma -87% | SK-MEL-28 melanoma -44.2% | SK-MEL-2 melanoma -58% | SN12C renal -9.63% | UO-31 renal -25.7% | TK-10 renal -55.4% | ACHN renal 4.91% | CAKI-1 renal -16.3% | A498 renal -18.1% | CCRF-CEM leukemia -15% | MOLT-4 leukemia -21.4% | SR leukemia -23.5%
inactive: SNB-19 CNS 16.6%

Clc1ccc(Nc2nnc(-c3ccc4c(c3)OCO4)o2)cc1
inactive: HT29 colon 95% | SNB-75 CNS 121% | SNB-19 CNS 99% | U251 CNS 102% | PC-3 prostate 107% | SK-MEL-5 melanoma 104% | UACC-62 melanoma 88.9% | LOX IMVI melanoma 89.9% | SK-MEL-28 melanoma 114% | SK-MEL-2 melanoma 102% | SN12C renal 96.6% | UO-31 renal 86.9% | TK-10 renal 94.6% | ACHN renal 102% | CAKI-1 renal 98.4% | A498 renal 97.5% | CCRF-CEM leukemia 100% | MOLT-4 leukemia 82.7% | SR leukemia 83.4%

Cc1ccc(CN2CCC(C(=O)Nc3ccc(-c4cc5ccccc5[nH]4)cc3)CC2)o1
inactive: HT29 colon 57.1% | SNB-75 CNS 100% | SNB-19 CNS 80% | U251 CNS 39.8% | SK-MEL-5 melanoma 50.4% | UACC-62 melanoma 72.1% | LOX IMVI melanoma 42.2% | SK-MEL-28 melanoma 85.1% | SK-MEL-2 melanoma 88.4% | SN12C renal 60.7% | UO-31 renal 47.5% | TK-10 renal 73% | ACHN renal 44.3% | CAKI-1 renal 71.7% | SR leukemia 14.1%
active: PC-3 prostate 2.12% | A498 renal 4.02% | CCRF-CEM leukemia 8.89% | MOLT-4 leukemia -4.18%

COc1ccc(C2c3ccc4ccccc4c3Oc3ncn(CCCn4ccnc4)c(=N)c32)cc1OC (stereo not drawn)
inactive: HT29 colon 20.7% | SNB-75 CNS 84.4% | SNB-19 CNS 79.2% | U251 CNS 61% | PC-3 prostate 52.6% | SK-MEL-5 melanoma 63.7% | UACC-62 melanoma 69.1% | LOX IMVI melanoma 35.9% | SK-MEL-28 melanoma 68.2% | SK-MEL-2 melanoma 81.4% | SN12C renal 61% | UO-31 renal 38% | TK-10 renal 52.6% | ACHN renal 67.4% | CAKI-1 renal 60.7% | A498 renal 40.3% | CCRF-CEM leukemia 42.1% | MOLT-4 leukemia 61.9% | SR leukemia 26.9%

CCn1c(SCC(=O)Nc2cc(C(F)(F)F)ccc2Cl)nc2ccccc2c1=O
active: UACC-62 melanoma -79.1% | LOX IMVI melanoma -7.15% | SK-MEL-28 melanoma -28.6% | CCRF-CEM leukemia -3.31% | MOLT-4 leukemia -7.72% | SR leukemia -16.2%
inactive: HT29 colon 15.7% | SNB-75 CNS 13.4% | SNB-19 CNS 93.5% | U251 CNS 47.9% | PC-3 prostate 17.5% | SK-MEL-5 melanoma 25.7% | SK-MEL-2 melanoma 87.3% | SN12C renal 57.1% | UO-31 renal 22.7% | TK-10 renal 33.7% | ACHN renal 39.1% | CAKI-1 renal 48.4% | A498 renal 35.6%

N#Cc1c(N)nc2c(c1N)C(c1ccc(F)cc1)c1ccc(N)cc1O2 (stereo not drawn)
inactive: HT29 colon 112% | SNB-75 CNS 86.6% | SNB-19 CNS 127% | U251 CNS 102% | PC-3 prostate 106% | SK-MEL-5 melanoma 96.1% | UACC-62 melanoma 111% | LOX IMVI melanoma 110% | SK-MEL-28 melanoma 109% | SK-MEL-2 melanoma 112% | SN12C renal 104% | UO-31 renal 105% | TK-10 renal 116% | ACHN renal 102% | CAKI-1 renal 91.3% | A498 renal 58.4% | CCRF-CEM leukemia 99.9% | MOLT-4 leukemia 96.4% | SR leukemia 93%

CCOC(=O)c1cc2c(n1Cc1ccccc1OC)-c1oncc1CCC2
active: SNB-75 CNS -2.26% | SK-MEL-5 melanoma 6.57% | A498 renal -2.62% | CCRF-CEM leukemia 8.18% | SR leukemia 4.65%
inactive: HT29 colon 10.1% | SNB-19 CNS 59.6% | U251 CNS 36.7% | PC-3 prostate 30.8% | UACC-62 melanoma 26.5% | LOX IMVI melanoma 45.5% | SK-MEL-28 melanoma 44.8% | SK-MEL-2 melanoma 27.5% | SN12C renal 53.3% | UO-31 renal 45.2% | TK-10 renal 59.4% | ACHN renal 53.4% | CAKI-1 renal 35.8% | MOLT-4 leukemia 28.4%

O=C(Nc1ccsc1C(=O)NC1CCCCC1)c1ccc(F)cc1
inactive: HT29 colon 92.9% | SNB-75 CNS 85.2% | SNB-19 CNS 98.8% | U251 CNS 101% | PC-3 prostate 67.9% | SK-MEL-5 melanoma 105% | UACC-62 melanoma 103% | LOX IMVI melanoma 97.7% | SK-MEL-28 melanoma 96.4% | SK-MEL-2 melanoma 121% | SN12C renal 98.3% | UO-31 renal 94.4% | TK-10 renal 114% | ACHN renal 101% | CAKI-1 renal 95.6% | A498 renal 95.5% | CCRF-CEM leukemia 66.6% | MOLT-4 leukemia 95.6% | SR leukemia 79.4%

Cc1cc(Nc2ccc(OCc3ccccc3)cc2)nc2cc(O)ccc12
inactive: SNB-75 CNS 81.6% | SNB-19 CNS 70.5% | U251 CNS 10.2% | PC-3 prostate 53.5% | UACC-62 melanoma 71.7% | LOX IMVI melanoma 13.3% | SK-MEL-28 melanoma 59.2% | SK-MEL-2 melanoma 70.4% | SN12C renal 78.2% | UO-31 renal 44.9% | TK-10 renal 73.4% | ACHN renal 73.8% | CAKI-1 renal 72.3% | A498 renal 95.8% | MOLT-4 leukemia 26%
active: HT29 colon 2.05% | SK-MEL-5 melanoma 9.21% | CCRF-CEM leukemia 8.27% | SR leukemia -17.5%

Cc1ccc(C)c(-c2csc(Nc3ccc(C)c(C)c3)n2)c1
inactive: SNB-75 CNS 34% | SNB-19 CNS 84% | PC-3 prostate 63.9% | UACC-62 melanoma 49.2% | SK-MEL-2 melanoma 31.6% | SN12C renal 66.3% | UO-31 renal 40.3% | TK-10 renal 51.6% | ACHN renal 58.9% | CAKI-1 renal 78.2% | A498 renal 65.7% | MOLT-4 leukemia 24.9%
active: HT29 colon 4.56% | U251 CNS 8.11% | SK-MEL-5 melanoma -92.3% | LOX IMVI melanoma -67.9% | SK-MEL-28 melanoma -93.3% | CCRF-CEM leukemia 6.99% | SR leukemia -6.45%

COc1cc(-c2c3c(c(Br)n2Cc2ccccc2)-c2nc(N)sc2CC3)cc(OC)c1OC
inactive: HT29 colon 105% | SNB-75 CNS 73.7% | SNB-19 CNS 88.2% | U251 CNS 85.3% | PC-3 prostate 78.6% | SK-MEL-5 melanoma 87.1% | UACC-62 melanoma 68.3% | LOX IMVI melanoma 87.5% | SK-MEL-28 melanoma 87.3% | SK-MEL-2 melanoma 101% | SN12C renal 85.7% | UO-31 renal 70.6% | TK-10 renal 119% | ACHN renal 88.3% | CAKI-1 renal 97.4% | A498 renal 80.5% | CCRF-CEM leukemia 44.4% | MOLT-4 leukemia 50.6% | SR leukemia 40.2%

COc1cc(C#N)cc2[nH]c(=O)oc12
inactive: HT29 colon 106% | SNB-75 CNS 71.9% | SNB-19 CNS 106% | U251 CNS 92.4% | PC-3 prostate 102% | SK-MEL-5 melanoma 96.7% | UACC-62 melanoma 113% | LOX IMVI melanoma 111% | SK-MEL-28 melanoma 107% | SK-MEL-2 melanoma 106% | SN12C renal 115% | UO-31 renal 85.6% | TK-10 renal 103% | ACHN renal 99.7% | CAKI-1 renal 91.8% | A498 renal 82.5% | CCRF-CEM leukemia 109% | MOLT-4 leukemia 123% | SR leukemia 120%

Nc1nonc1-n1nncc1-c1cccnc1
inactive: HT29 colon 107% | SNB-75 CNS 81.2% | SNB-19 CNS 129% | U251 CNS 101% | PC-3 prostate 105% | SK-MEL-5 melanoma 106% | UACC-62 melanoma 112% | LOX IMVI melanoma 98.3% | SK-MEL-28 melanoma 105% | SK-MEL-2 melanoma 111% | SN12C renal 117% | UO-31 renal 92.9% | TK-10 renal 107% | ACHN renal 105% | CAKI-1 renal 95.1% | A498 renal 81.9% | CCRF-CEM leukemia 106% | MOLT-4 leukemia 91.4% | SR leukemia 103%

O=C1OC(c2ccccc2)(c2ccccc2)c2ccsc21
inactive: HT29 colon 102% | SNB-75 CNS 103% | SNB-19 CNS 102% | U251 CNS 102% | PC-3 prostate 101% | SK-MEL-5 melanoma 102% | UACC-62 melanoma 94.1% | LOX IMVI melanoma 103% | SK-MEL-28 melanoma 112% | SK-MEL-2 melanoma 94% | SN12C renal 98.8% | UO-31 renal 88.6% | TK-10 renal 101% | ACHN renal 97.9% | CAKI-1 renal 101% | A498 renal 96.6% | CCRF-CEM leukemia 89.2% | MOLT-4 leukemia 76% | SR leukemia 84.5%
